# In PubChem BioAssay (Tox21):
# Unmarked numbers belong to inactive results. Records with an inconclusive call do not appear. A call without a number means that no potency is given here. Active and inactive are the calls of the source. Calls follow the shape of the dose curve; as a rule, active = well fitted curve in the direction sought with a large enough effect in the repeat runs; inconclusive = weak or mixed curves; inactive = no such curve, though single readings can be large; an effect the other way counts as inactive or inconclusive.
# Legend:
# [1] = qHTS RealTime-Glo MT Cell Viability Assay in HepG2 cells - 40 hour (AID 1224870); also: nearly all actives have a fitted effect of over 50% in size; also: potency is read from the fitted curve at half-maximal effect
# Procedure, shortened: (§1)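 HepG2 cells mixed with RealTime-Glo MT reagents (NanoLuc plus cell-permeant prosubstrate) were seeded at 600 cells/well, incubated 5 h at 37 C/5% CO2, then pinned with compounds in DMSO; nonlytic luminescence tracked viability during 40 h treatment.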
# [2] = A CellTox Green Cytotoxicity Assay to monitor cytotoxicity in HEK293 cells - 40 hour (AID 1224871); also: nearly all actives have a fitted effect of over 45% in size; also: potency is read from the fitted curve at half-maximal effect
# Procedure, shortened: (§2)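 Real-time, in one plate: 600 HEK293 cells/well with dead-cell DNA dye, pinned compound after 5 h, 37 C incubation over 40 h; viable cells give no appreciable fluorescence.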
# [3] = qHTS RealTime-Glo MT Cell Viability Assay in HEK293 cells - 16 hour (AID 1224872); also: top concentration of the series differs between compounds; nearly all actives have a fitted effect of over 50% in size
# Procedure, shortened: (§3)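 HEK293 cells were seeded at 600 cells/well together with NanoLuc luciferase and cell-permeant prosubstrate, preincubated 5 h at 37 C/5% CO2, then given compound in DMSO by pintool. Luminescence from viable-cell prosubstrate reduction was read repeatedly over 40 h.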
# [4] = qHTS RealTime-Glo MT Cell Viability Assay in HepG2 cells - 8 hour (AID 1224873); also: nearly all actives have a fitted effect of over 55% in size; also: potency is read from the fitted curve at half-maximal effect
# Procedure, shortened: as §1
# [5] = qHTS RealTime-Glo MT Cell Viability Assay in HEK293 cells - 40 hour (AID 1224874); details: RealTime-Glo luminescence; max response: active compounds read low; also: nearly all actives have a fitted effect of over 50% in size; also: potency is read from the fitted curve at half-maximal effect
# Procedure, shortened: (§4)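 Kinetic, non-lysing viability readout. Seed HEK293 (600/well) with reagent, incubate 5 h at 37 C/5% CO2, pin 23 nL compound in DMSO, incubate at 37 C, read luminescence at 0, 8, 16, 24, 32, 40 h.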
# [6] = A CellTox Green Cytotoxicity Assay to monitor cytotoxicity in HEK293 cells - 24 hour (AID 1224875); also: nearly all actives have a fitted effect of over 45% in size; also: potency is read from the fitted curve at half-maximal effect; as to activity change: series mostly up to about 77 µM
# Procedure, shortened: as §2
# [7] = A CellTox Green Cytotoxicity Assay to monitor cytotoxicity in HepG2 cells - 16 hour (AID 1224876); also: nearly all actives have a fitted effect of over 45% in size
# Procedure, shortened: (§5)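 Cytotoxicity was tracked as dead-cell DNA fluorescence in HepG2 cells treated with test compounds at 37 C; each time-point value comes from one kinetic series spanning 0, 8, 16, 24, 32 and 40 h.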
# [8] = qHTS RealTime-Glo MT Cell Viability Assay in HepG2 cells - 32 hour (AID 1224877); also: nearly all actives have a fitted effect of over 55% in size; also: potency is read from the fitted curve at half-maximal effect
# Procedure, shortened: (§6)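 HepG2 cells were seeded at 600 cells/well together with NanoLuc luciferase and a cell-permeant prosubstrate, preincubated 5 h at 37 C/5% CO2, then pin-dosed with compounds in DMSO. Nonlytic luminescence from viable cells was read at each time point.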
# [9] = A CellTox Green Cytotoxicity Assay to monitor cytotoxicity in HepG2 cells - 24 hour (AID 1224878); also: nearly all actives have a fitted effect of over 45% in size; also: potency is read from the fitted curve at half-maximal effect
# Procedure, shortened: as §5
# [10] = A CellTox Green Cytotoxicity Assay to monitor cytotoxicity in HepG2 cells - 40 hour (AID 1224879); also: nearly all actives have a fitted effect of over 40% in size; also: potency is read from the fitted curve at half-maximal effect
# Procedure, shortened: as §5
# [11] = qHTS RealTime-Glo MT Cell Viability Assay in HEK293 cells - 0 hour (AID 1224880)
# Procedure, shortened: as §4
# [12] = A CellTox Green Cytotoxicity Assay to monitor cytotoxicity in HEK293 cells - 32 hour (AID 1224881); also: nearly all actives have a fitted effect of over 40% in size; also: potency is read from the fitted curve at half-maximal effect
# Procedure, shortened: as §2
# [13] = A CellTox Green Cytotoxicity Assay to monitor cytotoxicity in HepG2 cells - 32 hour (AID 1224883); also: nearly all actives have a fitted effect of over 50% in size; also: potency is read from the fitted curve at half-maximal effect
# Procedure, shortened: as §5
# [14] = A CellTox Green Cytotoxicity Assay to monitor cytotoxicity in HEK293 cells - 8 hour (AID 1224884); also: nearly all actives have a fitted effect of over 35% in size; also: potency is read from the fitted curve at half-maximal effect
# Procedure, shortened: as §2
# [15] = qHTS RealTime-Glo MT Cell Viability Assay in HepG2 cells - 16 hour (AID 1224885); also: nearly all actives have a fitted effect of over 50% in size; also: potency is read from the fitted curve at half-maximal effect
# Procedure, shortened: as §6
# [16] = qHTS RealTime-Glo MT Cell Viability Assay in HEK293 cells - 24 hour (AID 1224886)
# Procedure, shortened: as §3
# [17] = A CellTox Green Cytotoxicity Assay to monitor cytotoxicity in HEK293 cells - 16 hour (AID 1224888); also: nearly all actives have a fitted effect of over 35% in size; also: potency is read from the fitted curve at half-maximal effect
# Procedure, shortened: as §2
# [18] = qHTS RealTime-Glo MT Cell Viability Assay in HepG2 cells - 0 hour (AID 1224889); also: nearly all actives have a fitted effect of over 50% in size; also: potency is read from the fitted curve at half-maximal effect
# Procedure, shortened: as §6
# [19] = A CellTox Green Cytotoxicity Assay to monitor cytotoxicity in HepG2 cells - 0 hour (AID 1224882); also: nearly all actives have a fitted effect of over 35% in size; also: potency is read from the fitted curve at half-maximal effect
# Procedure, shortened: as §5
# [20] = qHTS RealTime-Glo MT Cell Viability Assay in HEK293 cells - 8 hour (AID 1224887)
# Procedure, shortened: as §4
smiles,measurement,setting,value
OCCSc1ccccc1,Potency,[1],inactive
same,Potency,[2],inactive
same,Potency,[3],inactive
same,Potency,[4],inactive
same,max response,[5],-28.1%
same,Potency,[6],inactive
same,Potency,[7],inactive
same,Potency,[8],inactive
same,Potency,[9],inactive
same,Potency,[10],inactive
same,Potency,[11],inactive
same,Potency,[12],inactive
same,Potency,[13],inactive
same,Potency,[14],inactive
same,Potency,[15],inactive
same,Potency,[16],inactive
same,Potency,[17],inactive
same,Potency,[18],inactive
CC(C)C(=O)O,Potency,[1],inactive
same,Potency,[2],inactive
same,Potency,[3],inactive
same,Potency,[4],inactive
same,max response,[5],9.49%
same,Potency,[6],inactive
same,Potency,[7],inactive
same,Potency,[8],inactive
same,Potency,[9],inactive
same,Potency,[10],inactive
same,Potency,[11],inactive
same,Potency,[12],inactive
same,Potency,[19],inactive
same,Potency,[13],inactive
same,Potency,[14],inactive
same,Potency,[15],inactive
same,Potency,[20],inactive
same,Potency,[17],inactive
same,Potency,[18],inactive
CC(C)CCCC(=O)O,Potency,[1],inactive
same,Potency,[2],inactive
same,Potency,[3],inactive
same,Potency,[4],inactive
same,max response,[5],-12.3%
same,Potency,[6],inactive
same,Potency,[8],inactive
same,Potency,[9],inactive
same,Potency,[10],inactive
same,Potency,[11],inactive
same,Potency,[12],inactive
same,Potency,[19],inactive
same,Potency,[13],inactive
same,Potency,[14],inactive
same,Potency,[15],inactive
same,Potency,[18],inactive
CCCCC(=O)O[C@]1(C(=O)CO)CC[C@H]2[C@@H]3CCC4=CC(=O)CC[C@]4(C)[C@H]3[C@@H](O)C[C@@]21C,Potency,[1],inactive
same,Potency,[2],inactive
same,Potency,[3],inactive
same,Potency,[4],inactive
same,max response,[5],-24%
same,Potency,[6],inactive
same,Potency,[8],inactive
same,Potency,[9],inactive
same,Potency,[10],inactive
same,Potency,[12],inactive
same,Potency,[13],inactive
same,Potency,[14],inactive
same,Potency,[15],inactive
same,Potency,[20],inactive
same,Potency,[17],inactive
same,Potency,[18],9.52 µM (active)
CC(=O)Nc1ccc(N)cc1,Potency,[1],inactive
same,Potency,[2],inactive
same,Potency,[3],inactive
same,Potency,[4],inactive
same,max response,[5],4.7%
same,Potency,[6],inactive
same,Potency,[8],inactive
same,Potency,[9],inactive
same,Potency,[10],inactive
same,Potency,[11],inactive
same,Potency,[12],inactive
same,Potency,[19],inactive
same,Potency,[13],inactive
same,Potency,[15],inactive
same,Potency,[16],inactive
same,Potency,[20],inactive
same,Potency,[17],inactive
Cn1c(=O)c2c(ncn2CC(=O)O)n(C)c1=O,Potency,[1],inactive
same,Potency,[2],inactive
same,Potency,[3],inactive
same,Potency,[4],inactive
same,max response,[5],1.42%
same,Potency,[6],inactive
same,Potency,[7],inactive
same,Potency,[8],inactive
same,Potency,[9],inactive
same,Potency,[11],inactive
same,Potency,[12],inactive
same,Potency,[13],inactive
same,Potency,[15],inactive
same,Potency,[20],inactive
same,Potency,[17],inactive
same,Potency,[18],inactive
[O]=[Bi],"activity change, negative = cytotoxic",[1],9.58% [at 6.97 µM]
same,cytotoxicity increase,[2],-5.17% [at 6.97 µM]
same,"activity change, negative = cytotoxicity",[3],3.35% [at 6.97 µM]
same,"viability change, negative = cytotoxic",[4],0.919% [at 6.97 µM]
same,max response,[5],3.42%
same,activity change,[6],"-2.05% [at 6.97 µM, active compounds read high]"
same,"activity change, negative = cytotoxic",[8],5.58% [at 6.97 µM]
same,cytotoxicity,[9],-9.9% [at 6.97 µM]
same,cytotoxicity increase,[10],-12.6% [at 6.97 µM]
same,"activity change, negative = cytotoxicity",[11],1.4% [at 6.97 µM]
same,cytotoxicity increase,[12],-0.855% [at 6.97 µM]
same,cytotoxicity,[19],1.27% [at 6.97 µM]
same,cytotoxicity increase,[13],-9.49% [at 6.97 µM]
same,cytotoxicity increase,[14],-5.25% [at 6.97 µM]
same,"activity change, negative = cytotoxic",[15],1.05% [at 6.97 µM]
same,"activity change, negative = cytotoxicity",[16],5.04% [at 6.97 µM]
same,"activity change, negative = cytotoxicity",[18],1.28% [at 6.97 µM]
CCOC(=N)CC(=O)OCC,Potency,[1],inactive
same,Potency,[2],inactive
same,Potency,[3],inactive
same,Potency,[4],inactive
same,max response,[5],-25%
same,Potency,[6],inactive
same,Potency,[8],inactive
same,Potency,[9],inactive
same,Potency,[10],inactive
same,Potency,[11],inactive
same,Potency,[12],inactive
same,Potency,[19],inactive
same,Potency,[13],inactive
same,Potency,[14],inactive
same,Potency,[15],inactive
same,Potency,[16],inactive
same,Potency,[17],inactive
C/C(=N/NC(=O)c1ccncc1)C(=O)O,Potency,[1],inactive
same,Potency,[2],inactive
same,Potency,[3],inactive
same,Potency,[4],inactive
same,max response,[5],0.452%
same,Potency,[6],inactive
same,Potency,[8],inactive
same,Potency,[9],inactive
same,Potency,[10],inactive
same,Potency,[11],inactive
same,Potency,[12],inactive
same,Potency,[13],inactive
same,Potency,[14],inactive
same,Potency,[15],inactive
same,Potency,[16],inactive
same,Potency,[20],inactive
same,Potency,[17],inactive
same,Potency,[18],inactive
c1cnc2c(n1)CCCC2,Potency,[1],inactive
same,Potency,[2],43.6 µM (active)
same,Potency,[3],inactive
same,Potency,[4],inactive
same,max response,[5],1.7%
same,Potency,[6],43.6 µM (active)
same,Potency,[8],inactive
same,Potency,[9],38.9 µM (active)
same,Potency,[10],38.9 µM (active)
same,Potency,[11],inactive
same,Potency,[12],43.6 µM (active)
same,Potency,[19],24.5 µM (active)
same,Potency,[13],43.6 µM (active)
same,Potency,[14],43.6 µM (active)
same,Potency,[15],inactive
same,Potency,[16],inactive
same,Potency,[20],inactive
same,Potency,[17],43.6 µM (active)
same,Potency,[18],inactive
CC(=O)Oc1ccc(C(=C2CCCCC2)c2ccc(OC(C)=O)cc2)cc1,Potency,[1],inactive
same,Potency,[2],inactive
same,Potency,[3],inactive
same,Potency,[4],inactive
same,max response,[5],4.82%
same,Potency,[6],inactive
same,Potency,[8],inactive
same,Potency,[9],inactive
same,Potency,[11],inactive
same,Potency,[12],inactive
same,Potency,[19],inactive
same,Potency,[13],inactive
same,Potency,[14],inactive
same,Potency,[15],inactive
same,Potency,[16],inactive
same,Potency,[20],inactive
same,Potency,[18],inactive
C[N+]1(C)CCC(=C(c2ccccc2)c2ccccc2)CC1,Potency,[1],inactive
same,Potency,[2],inactive
same,Potency,[3],inactive
same,Potency,[4],inactive
same,max response,[5],7.64%
same,Potency,[6],inactive
same,Potency,[7],inactive
same,Potency,[8],inactive
same,Potency,[9],inactive
same,Potency,[11],inactive
same,Potency,[12],inactive
same,Potency,[19],inactive
same,Potency,[13],inactive
same,Potency,[14],inactive
same,Potency,[15],inactive
same,Potency,[20],inactive
same,Potency,[17],inactive
same,Potency,[18],inactive
CO[C@@]12[C@H](COC(N)=O)C3=C(C(=O)C(C)=C(N)C3=O)N1C[C@@H]1N[C@@H]12,Potency,[1],5.35 µM (active)
same,Potency,[2],inactive
same,Potency,[3],inactive
same,Potency,[4],1.34 µM (active)
same,Potency,[5],0.674 µM (active)
same,Potency,[6],inactive
same,Potency,[8],5.35 µM (active)
same,Potency,[9],8.49 µM (active)
same,Potency,[10],6.74 µM (active)
same,Potency,[11],inactive
same,Potency,[12],inactive
same,Potency,[19],inactive
same,Potency,[13],8.49 µM (active)
same,Potency,[14],inactive
same,Potency,[15],3.38 µM (active)
same,Potency,[20],inactive
same,Potency,[17],inactive
same,Potency,[18],inactive
C=CC(C)=CCC=C(C)C,Potency,[1],inactive
same,Potency,[2],inactive
same,Potency,[3],inactive
same,Potency,[4],inactive
same,max response,[5],4.34%
same,Potency,[6],inactive
same,Potency,[7],inactive
same,Potency,[8],inactive
same,Potency,[9],inactive
same,Potency,[11],inactive
same,Potency,[12],inactive
same,Potency,[19],inactive
same,Potency,[13],inactive
same,Potency,[14],inactive
same,Potency,[15],inactive
same,Potency,[20],inactive
same,Potency,[18],inactive
